# Rows were chosen to be rich in hits. Some 2% of all compounds tested hit in one or more screens of this group.
# p53 PUMA act: mutant p53 pathway reactivation | SW480 PUMA-promoter luciferase | activation, % at 9.98 µM | 28,000 tested, 1.5% active | AID 624151; in the data active = activation above about 52%; inconclusive = no clear call, values can overlap the other calls
# STK33 kin inh: human STK33 kinase inhibition. ADP-Glo luminescence, MBP substrate. inhibition, % at 12.5 µM. 27,000 tested, 0.44% active. Q9BYT3; in the data active = inhibition above about 20%; inconclusive = no clear call, values can overlap the other calls
# Target sequence (Q9BYT3 whole entry, looked up): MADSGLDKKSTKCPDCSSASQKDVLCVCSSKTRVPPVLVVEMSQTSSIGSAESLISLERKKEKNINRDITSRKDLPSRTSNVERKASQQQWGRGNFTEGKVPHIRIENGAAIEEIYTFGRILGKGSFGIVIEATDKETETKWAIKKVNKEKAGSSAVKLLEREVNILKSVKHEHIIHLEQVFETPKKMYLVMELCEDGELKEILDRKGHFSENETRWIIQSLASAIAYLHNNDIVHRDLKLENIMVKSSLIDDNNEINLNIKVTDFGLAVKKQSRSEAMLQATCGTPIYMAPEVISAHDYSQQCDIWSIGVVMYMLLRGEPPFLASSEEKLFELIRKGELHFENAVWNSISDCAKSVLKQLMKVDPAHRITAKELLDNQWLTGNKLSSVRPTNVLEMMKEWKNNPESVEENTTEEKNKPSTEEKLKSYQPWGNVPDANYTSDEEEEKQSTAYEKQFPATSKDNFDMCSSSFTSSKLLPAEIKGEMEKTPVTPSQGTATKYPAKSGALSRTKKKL
# ID4 SMM: binders of human ID4 protein | P47928 | small molecule microarray, Flag-ID4 binding, fluorescence F/B | calls only | 31,000 tested, 1.2% active; call rule not given here;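 also: a binder raises fluorescence above local background on the spot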
# Starred values were filed as active, the others as inactive; i = inactive; ? = inconclusive; nt = not tested or not shown; + = active, no number.
SMILES,p53 PUMA act,STK33 kin inh,ID4 SMM
C[C@@H]1CN([C@H](C)CO)C(=O)c2cc(-c3cccc(C#N)c3)cnc2O[C@@H]1CN(C)Cc1ccncc1,4.3,nt,nt
COc1ccc2cc1Oc1ccc(cc1)C[C@H]1c3cc(c(OC)cc3CCN1C)Oc1c(OC)c(OC)cc3c1[C@H](C2)N(C)CC3,nt,-2.1,nt
O=[N+]([O-])c1ccccc1CN1CCN(CCO)CC1,3.2,1.8,+
COc1ccc2[nH]c(C(=O)O)c(CCC(=O)O)c2c1,2.0,0.0,i
C=CS(=O)(=O)c1ccc(OC)c(N)c1,nt,-0.2,nt
COC(=O)c1c(-c2ccccc2)csc1NC(=O)C1CCCCC1C(=O)O (stereo not drawn),40.9,-6.5,i
COc1ccc(C(=O)CSc2n[nH]c(-c3ccccc3)n2)cc1OC,-11.6,-1.5,i
COc1cccc(OCC(=O)Nc2cccc(-c3nnc(-c4ccccc4)o3)c2)c1,100.5*,11.5,i
O=C(Nc1cc2ccccc2s1)Nc1ccc(F)cc1F,0.1,nt,i
COc1cc(O)c2c(=O)c(-c3ccc(O)cc3)coc2c1,nt,3.7,nt
CNC[C@@H]1Oc2ccc(NC(=O)Nc3ccc4c(c3)OCO4)cc2CC(=O)N([C@@H](C)CO)C[C@@H]1C,5.3,1.9,i
Cc1ccc(NC(=O)CCCOc2ccccc2)c([N+](=O)[O-])c1,79.1*,-1.3,i
OC(c1ccccc1)c1nc2ccccc2n1CCOc1ccccc1 (stereo not drawn),2.5,-0.6,i
O=C(COc1cc(O)c2c(=O)c3ccccc3oc2c1)c1ccc(Cl)cc1,-12.0,0.9,i
CCOc1ccc(Oc2nc(N3CCOCC3)nc(N3CCOCC3)n2)nn1,10.0,-1.6,i
Cc1ccc(NC(=O)CSc2nc3cc(Cl)ccc3s2)c(C)c1,32.5,-2.2,i
CCOc1ccc(C(=O)CC(N)C(=O)O)cc1 (stereo not drawn),nt,-1.3,nt
COc1cc(OC)cc(-c2nnc(SCC(=O)Nc3ccccc3)o2)c1,102.3*,-0.5,i
c1ccc(-n2nnnc2CSc2ncn[nH]2)cc1,-8.1,-0.2,i
CCCn1c(SCC(=O)N2CCOCC2)nnc1-c1ccncc1,13.0,1.4,i
C[C@@H]1CN([C@@H](C)CO)C(=O)c2cc(NC(=O)NC3CCCCC3)ccc2O[C@@H]1CN(C)S(=O)(=O)c1ccc(Cl)cc1,-0.5,nt,i
COc1ccc(/C=C2\Oc3cc(O)cc(O)c3C2=O)cc1O,2.9,31.4*,i
Cc1cc(N(CC(=O)Nc2cccc([N+](=O)[O-])c2)S(C)(=O)=O)ccc1Br,-15.1,-3.8,i
CC(Oc1ccc(Cl)cc1Cl)/C(N)=N/O (stereo not drawn),12.2,nt,i
CCCc1ccc(-c2cc(C(=O)NCc3cccnc3)c3ccccc3n2)cc1,105.5*,0.0,i
SMILES,p53 PUMA act,STK33 kin inh,ID4 SMM
C=C(C(=O)O)[C@@H]1CC[C@@]2(C)CC[C@@H](O)C(=C)C2C1 (stereo partly drawn),28.6,0.6,i
Cc1cccc(C(=O)NCc2n[nH]c(=S)n2-c2ccccc2)c1,10.7,5.8,+
C[C@@H]1CN([C@H](C)CO)C(=O)c2cc(-c3ccc(C#N)cc3)cnc2O[C@H]1CN(C)Cc1ccncc1,7.1,nt,+
Cc1ccc(C(C)C)c(OCCSc2nc3ncnc(N)c3[nH]2)c1,-18.0,2.5,i
COCCNC(=O)c1cc(-c2cccnc2)nc2ccc(Br)cc12,11.9,5.4,i
COc1cc(NC(=O)COc2ccc3ccccc3c2Br)c(OC)cc1Cl,18.1,2.0,i
Cc1cc(=O)[nH]c(SCCOc2ccc(C(=O)c3ccccc3)cc2)n1,18.2,0.8,i
O=C(NCc1ccco1)C1OCCc2ccccc21 (stereo not drawn),5.8,0.1,i
CCCCCC(=O)Cc1cc(O)c(O)c2c1C(=O)Oc1cc(O)c(C(=O)O)c(CCCCC)c1O2,nt,-9.5,nt
Cc1cc(C)n(CC(O)Cn2ccc3ccccc32)n1 (stereo not drawn),-11.5,-2.3,+
Cn1ncc2c(NN3C(=O)CCC3=O)ncnc21,-17.0,nt,i
C[C@H](CO)N1C[C@H](C)[C@H](CN(C)C(=O)Nc2ccccc2)OCCCC[C@H](C)Oc2ccc(NC(=O)Nc3ccccc3)cc2C1=O,3.8,nt,i
Cc1sc(NC(=O)c2cc(-c3ccccc3)nc3ccccc23)c(C(=O)NCc2cccnc2)c1C,-10.9,1.2,i
C[C@H](CO)N1C[C@H](C)[C@@H](CN(C)Cc2cncnc2)Oc2ncc(C#Cc3ccccn3)cc2C1=O,7.9,nt,+
Cc1cccc(C#Cc2ccccc2)n1,84.6*,nt,i
CCOC(=O)c1c(NC(=O)c2ccc(C)c(S(=O)(=O)N3CCCCCC3)c2)sc2c1CCC2,-9.4,-0.4,i
O=C(COc1ccc2ccccc2c1Br)Nc1ccccc1C(=O)NC1CCCCC1,7.0,-2.7,i
O=C(COc1ccccc1[N+](=O)[O-])Nc1cc(-c2nc3ccccc3o2)ccc1Cl,15.0,4.9,i
C[C@H](CO)N1C[C@H](C)[C@@H](CN(C)C(=O)Nc2ccc(C(F)(F)F)cc2)Oc2c(NC(=O)Nc3cccc4ccccc34)cccc2C1=O,6.9,nt,i
Cn1c(S(=O)(=O)CC(N)=O)nc2ccccc21,-20.3,-3.0,i
CNC[C@H]1Oc2ccc(NS(C)(=O)=O)cc2C(=O)N([C@@H](C)CO)C[C@@H]1C,nt,-0.2,nt
COC(=O)c1c2oc(c1C(=O)OC)C(=O)N[C@H](Cc1ccccc1)Cn1cc(nn1)CNC(=O)[C@H](Cc1ccccc1)NC(=O)N[C@@H](CO)CC2,nt,nt,+
O=[N+]([O-])c1cccc(NC(=S)NCc2cn(-c3ccccc3)nc2-c2ccccc2)c1,-13.9,0.6,i
Cc1nc(C2C(=O)c3ccc(O)c(O)c3OC2C(F)(F)F)cs1 (stereo not drawn),nt,1.9,nt
O=C(COc1ccc2ccccc2c1Br)NCc1ccccn1,96.1*,-0.7,i
SMILES,p53 PUMA act,STK33 kin inh,ID4 SMM
Cc1cc(OCC(=O)Nc2cccc(-c3nnc(-c4ccccc4)o3)c2)cc(C)c1Cl,?,-1.7,i
CNC(=S)N(Cc1ccncc1)C1CC(=O)N(c2ccc(OC)cc2)C1=O (stereo not drawn),4.0,-1.6,i
CC(=O)Oc1ccc2c(c1)CCC1C2CC[C@@]2(C)C1CC[C@@H]2OC(C)=O (stereo partly drawn),nt,3.7,nt
COc1cc(CO)ccc1OCC(=O)Nc1ccccc1F,64.4*,-2.2,i
Cc1nnc(SCC(=O)c2c(C)[nH]c3ccccc23)s1,49.4,1.4,i
O=C1O[C@H](c2ccccc2)[C@H](c2ccccc2)N2[C@H]1[C@@H](C(=O)Nc1nc3ccccc3s1)[C@]1(C(=O)Nc3ccc(C#CC4(O)CCCCCC4)cc31)[C@H]2c1ccccc1OCCO,nt,0.3,nt
C=CCNC(=O)CSc1nnc(-c2ccc3nonc3c2)n1C,-11.1,nt,i
CCc1ccnc(NC(=O)CC2(CC(=O)O)CCCCC2)c1,5.8,nt,i
COC(=O)c1ccccc1NC(=O)c1c(NC(=O)CN2CCCCCC2)sc2c1CCC2,-15.4,-7.2,i
Cc1ccc(S(=O)(=O)N[C@H](Cc2ccccc2)C(=O)CCl)cc1,-55.2,0.5,nt
O=c1[nH]c2ccccc2c(=O)n1CCNCc1ccccc1,nt,0.3,nt
CSc1ncc(Cl)c(C(=O)Nc2sc3c(c2C(=O)NCc2ccco2)CCC3)n1,-5.4,1.8,i
Cc1ccc(-c2cnc(-c3ccc(Br)cc3)o2)cc1,71.5*,nt,i
COc1cc(NC(=O)CSc2nnc(-c3ccncc3)n2C)cc(OC)c1,6.4,-0.2,i
CCc1ccc(OCCSc2nc(C)cc(=O)[nH]2)cc1,58.8*,0.9,i
C[C@@H]1CCCCO[C@@H](CN(C)C(=O)Nc2ccccc2)[C@H](C)CN([C@H](C)CO)C(=O)c2cc(NC(=O)Nc3ccccc3)ccc2O1,-39.0,nt,+
CCc1c(C)c(C#N)c2[nH]c3ccccc3n2c1=O,-68.0,nt,i
